# Assay results published in PubChem BioAssay AID1018 (Sanford-Burnham Center for Chemical Genomics, 2008).
# About 15 (0.007%) of roughly 200,000 compounds were called active. Rule as the data show it: active = displacement above about 50%; inactive = the rest. This excerpt belongs to a sample that is enriched for actives.
# Target: E3 ubiquitin-protein ligase XIAP (Homo sapiens) (UniProt P98170)
# Assay: XIAP antagonists, biochemical, IAP family, fluorescence polarization (AID 1018)
# Settings: XIAP BIR domain, fluorescence polarization peptide displacement; at 20 µM; hits give high values
# Sequence of E3 ubiquitin-protein ligase XIAP (Homo sapiens) (P98170 whole entry, looked up): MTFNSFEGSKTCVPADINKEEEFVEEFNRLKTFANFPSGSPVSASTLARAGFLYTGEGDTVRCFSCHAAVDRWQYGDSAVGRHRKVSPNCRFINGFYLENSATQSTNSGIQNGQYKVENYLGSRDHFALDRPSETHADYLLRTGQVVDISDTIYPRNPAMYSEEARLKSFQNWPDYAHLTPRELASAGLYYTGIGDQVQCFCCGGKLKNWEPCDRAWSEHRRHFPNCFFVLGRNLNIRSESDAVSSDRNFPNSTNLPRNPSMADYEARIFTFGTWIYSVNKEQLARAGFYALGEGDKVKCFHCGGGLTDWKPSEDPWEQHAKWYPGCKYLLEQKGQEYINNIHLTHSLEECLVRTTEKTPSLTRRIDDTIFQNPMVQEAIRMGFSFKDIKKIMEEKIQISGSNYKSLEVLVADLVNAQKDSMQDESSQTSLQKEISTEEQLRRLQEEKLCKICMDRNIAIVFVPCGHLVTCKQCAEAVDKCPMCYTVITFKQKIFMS
row,SMILES,displacement
1,CN1C(=O)N(C)C(=O)C2(Cc3ccccc3N3CCOCC32)C1=O (stereo not given),-5.1% (inactive)
2,CCCCCSc1cc(OC)c(CCN(C)C)cc1OC,-2.2% (inactive)
3,CN1C(=O)N(C)C(=O)C2(Cc3cc(N)ccc3N3CCN(c4ccccc4F)CC32)C1=O (stereo not given),55.4% (active)
4,Cc1ccc(-c2nc3ccccc3c(=O)n2-c2ccccn2)cc1,-3% (inactive)
5,CN1C(=O)NC(=O)[C@]2(Cc3ccccc3N3CCN(c4ccccc4)CC32)C1=O (stereo not given in full),-2.4% (inactive)
